{"source": "PubChem BioAssay (EPA / NIEHS)", "key": {"[1]": {"test": "CCTE_Deisenroth_5AR_NBTE_donor: CCTE's 5alpha-reductase NanoBRET Target Engagement Assay […], Deisenroth Lab (AID 2284319)", "conditions": "actives raise or lower the signal", "method_in_brief": "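SRD5A2-NanoLuc, HEK293T, 20 h expression. Chemical 10 nM - 29.9 uM, 8 conc, duplicate; 3 h preincubation + 2 h testosterone tracer. Nano-Glo substrate plus extracellular NanoLuc inhibitor; donor lum 460 nm. DMSO baseline, bidirectional fit.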"}, "[2]": {"test": "CCTE_Deisenroth_5AR_NBTE_acceptor: CCTE's 5alpha-reductase NanoBRET Target Engagement Assay - Autofluorescence Screen, Deisenroth Lab (AID 2284321);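 also: compound fluorescence in the acceptor channel under 460 nm excitation flags autofluorescence artifacts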", "conditions": "actives raise or lower the signal", "method_in_brief": "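Autofluorescence counter-screen: chemicals at an assumed nominal 100 uM in DMSO were scanned in three independent runs with 460 nm excitation. Gain or loss of acceptor signal was fitted bidirectionally against DMSO.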"}, "SRD5A2 (gene 6716)": {"test_system": "SRD5A2 (gene 6716)", "test": "CCTE_Deisenroth_5AR_NBTE_ratio: CCTE's 5alpha-reductase NanoBRET Target Engagement Assay - Ratio, Deisenroth Lab (AID 2284322)", "conditions": "actives raise or lower the signal", "method_in_brief": "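Reverse-transfect HEK293T with pNLF1-C-SRD5A2, express 20 h. Pre-incubate cells with chemical 3 h (8-point series, 10 nM - 29.9 uM, duplicate). Add testosterone tracer, 2 h more. Add substrate/inhibitor, read donor and acceptor emission.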"}, "[3]": {"test": "CCTE_Mundy_HCI_iCellGluta_NOG_NeuronCount: CCTE's Neurite Outgrowth Assay in iCellGluta cells for Neuron Count, Mundy Lab (AID 2284340; active = hit-call score of the fitted dose curve at least 0.9, where 1 is the maximum;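 also: cells fixed about 48 h after compound addition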)", "method_in_brief": "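Neuron count read by automated high-content imaging of Hoechst 33342 and betaIII-tubulin/Alexa Fluor-488 labelling in human iPSC glutamatergic neurons. Activity fitted relative to DMSO.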"}, "[4]": {"test": "CCTE_Mundy_HCI_iCellGluta_NOG_NeuriteCount: CCTE's Neurite Outgrowth Assay in iCellGluta cells for Neurite Count, Mundy Lab (AID 2284342; active = hit-call score of the fitted dose curve at least 0.9, where 1 is the maximum;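 also: chemical exposure about 48 hours starting 2 hours after plating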)"}, "SERPINA7 (gene 6906)": {"test_system": "SERPINA7 (gene 6906)", "test": "CCTE_GLTED_hTBG: CCTE's human Thyroxine-binding Globulin (TBG) Inhibition Assay, Great Lakes Toxicology and Ecology Division (GLTED) Lab (AID 2284343; active = hit-call score of the fitted dose curve at least 0.9, where 1 is the maximum;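 also: active chemicals lower fluorescence versus DMSO baseline by displacing probe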)", "method_in_brief": "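Cell-free binding assay in which human TBG is incubated with test chemical for 2 hours and displacement of the fluorescent probe ANSA is read at 380 nm excitation/475 nm emission. Activity is fitted against DMSO as the negative control.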"}, "[5]": {"test": "TAMU_PeakParms_SingleDonor1434_Asystole: Texas A&M University (TAMU) 1.5-hr Human Induced Pluripotent Stem Cell (iPSC)-derived Cardiomyocytes Calcium (Ca+2) Flux Assay for Cardiotoxicity: Asystole (quiescence of beating) (AID 2284328; active = hit-call score of the fitted dose curve at least 0.9, where 1 is the maximum)", "description": "TAMU_PeakParms is a cell-based, multiplexed-readout assay that uses iPSC-derived cardiomyocytes with measurements taken at 1.5 hours after chemical dosing in a microplate: 384-well plate.TAMU_PeakParms_SingleDonor1434_Chronotopy is a phenotype derived from the peak.freq.avg parameter and uses an EC95 as its POD (95% decrease in beat rate, compared to controls). Peak.Freq.Avg measures the average peak frequency, in beats per second, using Fluorescence intensity as a functional reporter from Calcium (Ca+2) flux assay technology. There is no preprocessing performed on the data used to model this phenotype.Data from the assay component TAMU_PeakParms_SingleDonor1434_Asystole was analyzed into 1 assay endpoint. This assay endpoint, TAMU_PeakParms_SingleDonor1434_Asystole, was analyzed in the positive analysis fitting direction relative to DMSO as the negative control and baseline of activity. Using a type of functional reporter, loss-of-signal activity can be used to understand changes in the cardiac function. To generalize the intended target to other relatable targets, this assay endpoint is annotated to the cardiomyocyte function intended target family, where the subfamily is cessation of beating. […]"}, "[6]": {"test": "CCTE_Padilla_ZF_Score.Craniofacial: CCTE's 144 Hour Post-fertilization zebrafish Assay Score for Craniofacial Malformation, Padilla Lab (AID 2284405)", "method_in_brief": "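Wild-type zebrafish embryos (with chorions), one per well in 10% Hanks', were dosed at 6–8 hpf in sealed plates and kept at 26C. They were rinsed at 5 dpf. At 6 dpf two blinded assessors scored craniofacial malformations by brightfield stereomicroscopy.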"}, "[7]": {"test": "CCTE_Padilla_ZF_Score.Edema: CCTE's 144 Hour Post-fertilization zebrafish Assay Score for Edema Malformation, Padilla Lab (AID 2284406)", "method_in_brief": "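Wild-type zebrafish embryos, one per well in Hanks' solution, dosed at 6-8 hpf, sealed and reared at 26C on a 14:10 h cycle; rinsed on 5 dpf. At 6 dpf, blinded assessors scored edema by stereomicroscopy.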"}, "[8]": {"test": "IUF_NPC1_cytotoxicity_72hr: Cytotoxicity Assessment at 72 hours in the Leibniz Research Institute for Environmental Medicine (IUF) Neural Progenitor Cell Proliferation Assay (NPC1) (AID 2284332; active = hit-call score of the fitted dose curve at least 0.9, where 1 is the maximum;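 also: rising LDH signal means more cytotoxicity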)", "method_in_brief": "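Single human fetal cortex neural progenitor spheres (GW 16-19, 0.25-0.35 mm) in EGF/FGF proliferation medium were exposed to compound for 72 h at 37C without renewal. Medium LDH release was read as resorufin fluorescence and fitted as gain-of-signal.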"}}, "note": "Results filed as inconclusive are left out. Calls of active or inactive are those of the source. The calls were made as follows, unless noted: active = hit-call score of the fitted dose curve at least 0.9, where 1 is the maximum; inactive = score below 0.9."}
{"compound": "CCCc1ccc(OC)cc1", "values": [{"measurement": "outcome", "setting": "[1]", "result": "inactive"}, {"measurement": "outcome", "setting": "[2]", "result": "inactive"}, {"measurement": "outcome", "setting": "SRD5A2 (gene 6716)", "result": "inactive"}]}
{"compound": "C1CN(SSN2CCOCC2)CCO1", "values": [{"measurement": "outcome", "setting": "[1]", "result": "inactive"}, {"measurement": "outcome", "setting": "[2]", "result": "inactive"}, {"measurement": "outcome", "setting": "SRD5A2 (gene 6716)", "result": "inactive"}]}
{"compound": "N[C@H]1C(O)O[C@H](CO)[C@H](O)[C@@H]1O", "note": "(stereo not given in full)", "values": [{"measurement": "outcome", "setting": "[3]", "result": "inactive"}, {"measurement": "outcome", "setting": "[4]", "result": "inactive"}]}
{"compound": "CCOC(=O)Cc1cccc2ccccc12", "values": [{"measurement": "AC50", "setting": "SERPINA7 (gene 6906)", "result": "13.4 µM (active)"}]}
{"compound": "CCCCCCCCCCCCCOP(=O)(O)O", "values": [{"measurement": "AC50", "setting": "SERPINA7 (gene 6906)", "result": "2.24 µM (active)"}]}
{"compound": "Oc1ccc(Cl)cc1Cc1cc(Cl)ccc1O", "values": [{"measurement": "outcome", "setting": "[1]", "result": "inactive"}, {"measurement": "outcome", "setting": "[2]", "result": "inactive"}, {"measurement": "AC50", "setting": "SRD5A2 (gene 6716)", "result": "29 µM (active)"}, {"measurement": "AC50", "setting": "SERPINA7 (gene 6906)", "result": "0.072 µM (active)"}]}
{"compound": "O=C(O)CCCC[C@@H]1SC[C@@H]2NC(=O)N[C@@H]21", "values": [{"measurement": "outcome", "setting": "[5]", "result": "inactive"}]}
{"compound": "CN(C)c1ccc(N=Nc2ccccc2C(=O)O)cc1", "values": [{"measurement": "AC50", "setting": "SERPINA7 (gene 6906)", "result": "25.6 µM (active)"}]}
{"compound": "Cc1ccc(C(C)c2ccc(C)c(C)c2)cc1C", "values": [{"measurement": "outcome", "setting": "[1]", "result": "inactive"}, {"measurement": "outcome", "setting": "[2]", "result": "inactive"}, {"measurement": "AC50", "setting": "SRD5A2 (gene 6716)", "result": "50 µM (active)"}, {"measurement": "AC50", "setting": "SERPINA7 (gene 6906)", "result": "1.8 µM (active)"}]}
{"compound": "CCCCCCCC[N+](C)(CCCCCCCC)CCCCCCCC", "values": [{"measurement": "AC50", "setting": "[1]", "result": "11.4 µM (active)"}, {"measurement": "AC50", "setting": "[2]", "result": "8.7 µM (active)"}, {"measurement": "AC50", "setting": "SRD5A2 (gene 6716)", "result": "20.1 µM (active)"}]}
{"compound": "FC(F)=C(F)OC(F)(F)C(F)(F)C(F)(F)F", "values": [{"measurement": "outcome", "setting": "[6]", "result": "inactive"}, {"measurement": "outcome", "setting": "[7]", "result": "inactive"}]}
{"compound": "CC1=NN(c2cc(S(=O)(=O)O)ccc2Cl)C(=O)C1N=Nc1ccccc1", "note": "(stereo not given)", "values": [{"measurement": "outcome", "setting": "[1]", "result": "inactive"}, {"measurement": "outcome", "setting": "[2]", "result": "inactive"}, {"measurement": "AC50", "setting": "SRD5A2 (gene 6716)", "result": "10 µM (active)"}, {"measurement": "outcome", "setting": "SERPINA7 (gene 6906)", "result": "inactive"}]}
{"compound": "CCN(CCC#N)c1ccc(N=Nc2c(Cl)cc([N+](=O)[O-])cc2Cl)cc1", "values": [{"measurement": "outcome", "setting": "[1]", "result": "inactive"}, {"measurement": "outcome", "setting": "[2]", "result": "inactive"}, {"measurement": "AC50", "setting": "SRD5A2 (gene 6716)", "result": "10 µM (active)"}]}
{"compound": "Nc1ncn([C@@H]2O[C@H](CO)[C@@H](O)[C@H]2O)c(=O)n1", "values": [{"measurement": "outcome", "setting": "[8]", "result": "inactive"}, {"measurement": "outcome", "setting": "[3]", "result": "inactive"}, {"measurement": "outcome", "setting": "[4]", "result": "inactive"}]}
{"compound": "CC=CC(F)(F)C(F)(F)C(F)(F)F", "values": [{"measurement": "outcome", "setting": "[6]", "result": "inactive"}, {"measurement": "outcome", "setting": "[7]", "result": "inactive"}]}
{"compound": "CCCCC(CC)CCC(CC(C)C)OS(=O)(=O)O", "note": "(stereo not given)", "values": [{"measurement": "AC50", "setting": "SERPINA7 (gene 6906)", "result": "11.1 µM (active)"}]}
{"compound": "COC(=O)c1c(C)cc(O)c(C)c1O", "values": [{"measurement": "outcome", "setting": "[1]", "result": "inactive"}, {"measurement": "outcome", "setting": "[2]", "result": "inactive"}, {"measurement": "outcome", "setting": "SRD5A2 (gene 6716)", "result": "inactive"}]}
{"compound": "O=c1cc(-c2ccccc2)oc2ccccc12", "values": [{"measurement": "AC50", "setting": "SERPINA7 (gene 6906)", "result": "18.5 µM (active)"}]}
{"compound": "CC(C)(C)c1ccc(OC(=O)c2ccccc2O)cc1", "values": [{"measurement": "AC50", "setting": "SERPINA7 (gene 6906)", "result": "1.69 µM (active)"}]}
{"compound": "CN(C)c1ccc(C(=N)c2ccc(N(C)C)cc2)cc1", "values": [{"measurement": "outcome", "setting": "[1]", "result": "inactive"}, {"measurement": "outcome", "setting": "[2]", "result": "inactive"}, {"measurement": "AC50", "setting": "SRD5A2 (gene 6716)", "result": "22.6 µM (active)"}]}
{"compound": "CCCCCCCC/C=C\\CCCCCCCC(=O)O", "values": [{"measurement": "outcome", "setting": "[1]", "result": "inactive"}, {"measurement": "outcome", "setting": "[2]", "result": "inactive"}, {"measurement": "outcome", "setting": "SRD5A2 (gene 6716)", "result": "inactive"}, {"measurement": "AC50", "setting": "SERPINA7 (gene 6906)", "result": "8.56 µM (active)"}]}
{"compound": "CCOC(F)(F)C(F)(F)C(F)(F)C(F)(F)F", "values": [{"measurement": "outcome", "setting": "[6]", "result": "inactive"}, {"measurement": "outcome", "setting": "[7]", "result": "inactive"}]}
{"compound": "CC1(C)S[C@@H]2[C@H](NC(=O)COc3ccccc3)C(=O)N2[C@H]1C(=O)O", "values": [{"measurement": "outcome", "setting": "[8]", "result": "inactive"}, {"measurement": "outcome", "setting": "[4]", "result": "inactive"}]}
{"compound": "O=C(C=Cc1ccccc1)OCc1ccccc1", "values": [{"measurement": "AC50", "setting": "SERPINA7 (gene 6906)", "result": "25.7 µM (active)"}]}
